# Test results published in PubChem BioAssay (Tox21).
# Where “and” joins values, the source holds several entries; their conditions need not be identical. Identical values can stand only once. Results filed as inconclusive are left out. Entries that show only a call come without a potency. Calls of active or inactive are those of the source. The call rests on the fitted dose curve; in most records, active means well fitted curve in the direction sought with a large enough effect in the repeat runs; inconclusive means weak or mixed curves; inactive means no such curve, though single readings can be large; an effect the other way counts as inactive or inconclusive.
# Key:
# [1] = Human pregnane X receptor (PXR) small molecule agonists, qHTS cell viability counter screen (AID 1346977); further: nearly all actives have a fitted effect of over 50% in size; further: potency means the concentration at half of the fitted maximal effect
# Summary of the method: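 Measures live-cell protease fluorescence (CellTiter-Fluor) in PXR-Luc HepG2 cells treated 24hr with compounds at 37C. Cells had 5hr to attach before pin transfer of DMSO solutions.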
# [2] = Caspase-3/7 induction in HepG2 cells by small molecules, qHTS assay (AID 1346978); further: nearly all actives have a fitted effect of over 15% in size; further: potency means the concentration at half of the fitted maximal effect
# Summary of the method: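 Wild-type HepG2 cells (2,000/well) were settled 5 h at 37 C, 5% CO2, then exposed to compounds in DMSO for 17 h. Caspase-3/7 activity was read by luminescence 30 min after adding Caspase-Glo 3/7 reagent at room temperature.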
# [3] = Caspase-3/7 induction in CHO-K1 cells by small molecules, qHTS cell viability counter screen (AID 1346979); further: potency means the concentration at half of the fitted maximal effect; nearly all actives have a fitted effect of over 35% in size
# Summary of the method: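 In the same wells as the caspase read, viability of compound-treated wild-type CHO-K1 cells was assessed using CellTiter-Fluor, added after 16hr at 37C and measured by fluorescence following 1hr further incubation.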
# [4] = Caspase-3/7 induction in HepG2 cells by small molecules, qHTS cell viability counter screen (AID 1346981); further: nearly all actives have a fitted effect of over 30% in size; further: potency means the concentration at half of the fitted maximal effect
# Summary of the method: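 Viability determined by CellTiter-Fluor fluorescence in HepG2 wells also used for the luminescent Caspase-Glo 3/7 read. Compounds were present for 16 hr at 37 C, 5% CO2 before reagent addition.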
# [5] = target: Nuclear receptor subfamily 1 group I member 2 (Homo sapiens) (UniProt O75469); experiment: Human pregnane X receptor (PXR) small molecule agonists, qHTS assay (AID 1346982); further: nearly all actives have a fitted effect of over 35% in size; further: potency means the concentration at half of the fitted maximal effect
# Chain of Nuclear receptor subfamily 1 group I member 2 (Homo sapiens) (O75469 whole entry, looked up): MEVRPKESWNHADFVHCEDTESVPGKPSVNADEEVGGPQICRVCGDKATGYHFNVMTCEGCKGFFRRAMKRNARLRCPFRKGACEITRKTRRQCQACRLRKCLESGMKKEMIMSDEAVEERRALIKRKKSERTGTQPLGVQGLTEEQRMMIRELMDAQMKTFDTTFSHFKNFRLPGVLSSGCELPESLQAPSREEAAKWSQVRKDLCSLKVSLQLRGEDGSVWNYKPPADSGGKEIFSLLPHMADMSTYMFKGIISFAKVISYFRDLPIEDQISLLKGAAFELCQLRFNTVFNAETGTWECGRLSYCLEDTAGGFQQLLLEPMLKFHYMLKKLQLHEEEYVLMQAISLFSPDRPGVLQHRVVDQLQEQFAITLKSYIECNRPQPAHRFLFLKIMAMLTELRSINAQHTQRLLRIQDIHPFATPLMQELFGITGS
# Summary of the method: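 Compound-induced hPXR transactivation of a CYP3A4 luciferase reporter was scored in HepG2 PXR-Luc cells over 24 hr at 37 C, 5% CO2, by luminescence.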
# [6] = target: Cytochrome P450 2D6 (Homo sapiens) (UniProt P10635); experiment: Cytochrome P450 Family 2 Subfamily D Member 6 (CYP2D6) small molecule antagonists: luciferase reporter qHTS assay (AID 1671196); further: nearly all actives have a fitted effect of over 50% in size; further: potency means the concentration at half of the fitted maximal effect
# Chain of Cytochrome P450 2D6 (Homo sapiens) (P10635 whole entry, looked up): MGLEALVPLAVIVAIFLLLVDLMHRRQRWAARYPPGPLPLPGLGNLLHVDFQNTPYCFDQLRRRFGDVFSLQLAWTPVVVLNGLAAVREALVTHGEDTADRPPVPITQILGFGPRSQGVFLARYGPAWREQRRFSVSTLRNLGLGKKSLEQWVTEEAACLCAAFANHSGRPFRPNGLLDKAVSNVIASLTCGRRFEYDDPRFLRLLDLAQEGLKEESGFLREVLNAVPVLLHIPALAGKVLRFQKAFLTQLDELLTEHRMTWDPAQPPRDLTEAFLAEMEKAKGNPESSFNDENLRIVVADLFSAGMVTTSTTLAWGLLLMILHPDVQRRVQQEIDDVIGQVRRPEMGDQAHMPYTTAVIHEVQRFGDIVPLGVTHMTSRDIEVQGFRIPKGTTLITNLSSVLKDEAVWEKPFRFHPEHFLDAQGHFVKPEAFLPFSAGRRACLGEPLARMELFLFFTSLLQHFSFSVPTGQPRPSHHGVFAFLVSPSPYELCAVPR
# Summary of the method: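 Each well received CYP2D6 with its proluciferin substrate and chemical, sat 10 min, then got NADPH regeneration solution for 1 h at room temperature. Luminescence in RLU served as the activity measure.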
# [7] = Caspase-3/7 induction in CHO-K1 cells by small molecules, qHTS assay (AID 1346980); further: nearly all actives have a fitted effect of over 15% in size
# Summary of the method: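 Wild-type cells were seeded at 1,500 per well and settled 5 hr at 37 C, 5% CO2, then exposed to DMSO-dissolved compounds for 17 hr. Caspase-Glo 3/7 reagent was added, and luminescence was read after 30min at room temperature.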
# [8] = target: Nuclear receptor subfamily 1 group I member 2 (Rattus norvegicus) (UniProt Q9R1A7); experiment: Rat pregnane X receptor (rPXR) activation by small molecules, qHTS assay (AID 1346983); details: rPXR luciferase reporter cells, One-Glo luminescence, 24 h; max activation: hits give high values; further: nearly all actives have a fitted effect of over 20% in size
# Chain of Nuclear receptor subfamily 1 group I member 2 (Rattus norvegicus) (Q9R1A7 whole entry, looked up): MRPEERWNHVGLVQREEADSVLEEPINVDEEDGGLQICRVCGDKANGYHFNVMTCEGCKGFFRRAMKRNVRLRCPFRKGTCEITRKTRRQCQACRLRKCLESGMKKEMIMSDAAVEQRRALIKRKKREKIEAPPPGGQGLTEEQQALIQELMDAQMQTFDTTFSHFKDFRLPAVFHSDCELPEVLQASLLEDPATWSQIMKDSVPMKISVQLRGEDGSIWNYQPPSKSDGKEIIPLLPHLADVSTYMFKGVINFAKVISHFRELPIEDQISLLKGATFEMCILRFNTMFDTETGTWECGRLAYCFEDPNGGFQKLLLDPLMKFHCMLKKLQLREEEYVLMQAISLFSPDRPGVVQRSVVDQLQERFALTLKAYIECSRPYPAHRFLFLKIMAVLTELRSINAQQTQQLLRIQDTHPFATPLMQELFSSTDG
# Summary of the method: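 Cell-based rPXR luciferase reporter assay, 2,000 cells per well, rested 5hr at 37 C before compound addition in DMSO, then 24 hr at 37 C. One-Glo reagent was added and luminescence read after 30 min at room temperature.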
# [9] = target: Nuclear receptor subfamily 1 group I member 2 (Homo sapiens) (UniProt O75469); experiment: CYP3A4 induction through human pregnane X receptor (PXR) by small molecules, qHTS assay (AID 1346984); further: nearly all actives have a fitted effect of over 40% in size
# Summary of the method: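 Readings come from a luciferase reporter: DPX-2 cells, which are HepG2 cotransfected with PXR and a CYP3A4-promoter construct, were exposed to test compounds for 24 h at 37C before One-Glo detection.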
# [10] = target: Nuclear receptor subfamily 1 group I member 2 (Homo sapiens) (UniProt O75469); experiment: Human pregnane X receptor (PXR) activation by small molecules, qHTS assay (AID 1346985); further: nearly all actives have a fitted effect of over 40% in size
# Summary of the method: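 DPX-2 cells (HepG2 co-transfected with a PXR response element and a CYP3A4-promoter luciferase construct) were seeded at 2,000 per well, rested 5 hr at 37C, then exposed to DMSO-dissolved compounds for 24 hr. Activation was read as luciferase luminescence.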
SMILES,Potency [1],Potency [2],Potency [3],Potency [4],Potency [5],Potency [6],Potency [7],max activation [8],Potency [9],Potency [10]
OC1(c2ccc(Cl)c(C(F)(F)F)c2)CCN(CCCC(c2ccc(F)cc2)c2ccc(F)cc2)CC1,10.6 µM (active),13.3 µM (active),13.3 µM (active),18.8 µM (active),inactive,4.9 µM (active),–,–,–,–
CC(C)=CCOc1ccc(/C=C/C(=O)c2ccc(OCC=C(C)C)cc2OCC(=O)O)cc1,inactive,inactive,–,inactive,inactive,–,inactive,-3.35% (inactive),–,–
N#CC1(c2ccc(F)cc2)CCC(=O)CC1,inactive,inactive,–,inactive,inactive,inactive,inactive,–,–,–
CCC(Cl)C(Cl)C(Cl)CC(Cl)C(Cl)C(C)Cl (stereo not drawn),inactive,inactive,–,inactive,21.7 µM (active),35.6 µM (active),inactive,–,–,–
CCCCCCCCCCn1cc[n+](CCCCCCCCCC)c1C,19.4 µM (active),48.6 µM (active),6.87 µM (active),68.7 µM (active),7.7 µM (active),1.26 µM (active),–,–,–,–
O=C(c1ccc(O)cc1O)c1ccc(O)cc1O,inactive,inactive,–,inactive,61.2 µM (active) and 43.3 µM (active),7.98 µM (active) and 11.2 µM (active),inactive,–,–,–
Clc1ccc(C(Cn2ccnc2)OCc2ccc(Sc3ccccc3)cc2)c(Cl)c1 (stereo not drawn),inactive,inactive,–,inactive,26.6 µM (active),0.389 µM (active),inactive,–,–,–
COc1ccc(C(=O)/C(Br)=C\C(=O)O)cc1,61.1 µM (active),inactive,54.5 µM (active),–,21.7 µM (active),63.3 µM (active),–,-6.96% (inactive),inactive,inactive
Cc1cccc(N(C)C(=S)Oc2ccc3c(c2)C2CCC3C2)c1 (stereo not drawn),inactive,inactive,–,inactive,11.9 µM (active),–,inactive,–,–,–
CNC(=O)c1ccccc1,inactive,inactive,–,inactive,inactive,–,inactive,–,–,–
O=C(Oc1ccccc1)c1ccccc1C(=O)Oc1ccccc1,inactive,inactive,–,inactive,inactive,inactive,inactive,–,–,–
CCCCCOC(=O)CCCC,inactive,inactive,–,inactive,inactive,inactive,inactive,–,–,–
NC(=O)CC[C@@H]1NC(=O)[C@H](Cc2ccccc2)NC(=O)[C@H](Cc2ccc(O)cc2)NC(=O)CCSSC[C@@H](C(=O)N2CCC[C@H]2C(=O)N[C@@H](CCCN=C(N)N)C(=O)NCC(N)=O)NC(=O)[C@H](CC(N)=O)NC1=O,inactive,inactive,–,inactive,inactive,inactive,inactive,-2.21% (inactive),inactive,inactive
O=C(O)c1ccc(Cl)c(Cl)c1,inactive,inactive,–,inactive,inactive,inactive,inactive,–,–,–
CCCCCCOC(=O)c1ccc(O)cc1,inactive,inactive,–,inactive,inactive,–,inactive,–,–,–
Oc1cccc(-c2c3nc(c(-c4cccc(O)c4)c4ccc([nH]4)c(-c4cccc(O)c4)c4nc(c(-c5cccc(O)c5)c5ccc2[nH]5)CC4)C=C3)c1,15 µM (active),inactive,–,13.3 µM (active),inactive,–,inactive,–,–,–
[Cl][Bi]([Cl])([c]1ccccc1)([c]1ccccc1)[c]1ccccc1,3.83 µM (active),inactive,–,68.2 µM (active),0.483 µM (active),6.29 µM (active),inactive,–,–,–
ON=C1CCCC1,inactive,inactive,–,inactive,inactive,–,inactive,–,–,–
Oc1ccc2c(c1)-c1ccccc1C2,inactive,inactive,–,inactive,68.6 µM (active),inactive,inactive,–,–,–
CC(=O)S[C@@H]1CC2=CC(=O)CC[C@]2(C)[C@H]2CC[C@@]3(C)[C@@H](CC[C@@]34CCC(=O)O4)[C@H]12,inactive,inactive,–,–,–,–,inactive,–,–,–
CSc1ccc(C(=O)c2[nH]c(=O)[nH]c2C)cc1,inactive,inactive,–,inactive,inactive,inactive,inactive,–,–,–
CN(C)c1ccc(C2(c3ccc(N(C)C)cc3)OC(=O)c3cc(N(C)C)ccc32)cc1,inactive,inactive,–,inactive,inactive,inactive,inactive,–,–,–
O=c1[nH]cnc2nc[nH]c12,inactive,inactive,–,inactive,inactive,inactive,inactive,-3.71% (inactive),inactive,inactive
